Data from PubChem BioAssay (NCATS).
Results filed as inconclusive are left out. A call without a number means that no potency is given here. Activity calls are given as the source filed them. Calls follow the shape of the dose curve; as a rule, active = well fitted inhibition curve with a large enough effect; inconclusive = small, poorly fitted or top-dose-only effect; inactive = flat fitted curve, though single readings scatter.

Key:
Assay in all cases: qHTS profiling for inhibitors of Plasmodium falciparum proliferation (AID 504749); also: nearly all actives have a fitted effect of over 60% in size
Conditions in all cases: P. falciparum in erythrocytes, SYBR Green DNA, 72 h; series mostly up to 28.7 µM
CP191 = test system: CP191
Method in brief: (§1)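 Infected RBCs, 0.3% parasitemia/2.5% Hct final; cpd 72 h, 37 C, 5% CO2; lysis buffer with saponin/triton/SYBR Green I, o/n RT dark; FI 485/535; norm. to artemisinin (0.29 uM) and DMSO.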

CP192 = test system: CP192
Method in brief: as §1

CP194 = test system: CP194
Method in brief: as §1

CP201 = test system: CP201
Method in brief: as §1

CP211 = test system: CP211
Method in brief: as §1

CP215 = test system: CP215
Method in brief: as §1

CP217 = test system: CP217
Method in brief: as §1

CP237 = test system: CP237
Method in brief: as §1

CP238 = test system: CP238
Method in brief: as §1

CP203 = test system: CP203
Method in brief: as §1
Potency is read from the fitted curve at half-maximal effect.

SMILES | Potency (CP191) | Potency (CP192) | Potency (CP194) | Potency (CP201) | Potency (CP211) | Potency (CP215) | Potency (CP217) | Potency (CP237) | Potency (CP238) | Potency (CP203)
NC1CCN(c2cccc(Cl)n2)CC1 | inactive | inactive | inactive | inactive | inactive | inactive | inactive | 12.6 µM (active) | inactive | 
CSc1ccc2c(c1)N(CCC1CCCCN1C)c1ccccc1S2 (configuration not stated) |  |  |  | inactive | inactive |  |  | 10 µM (active) |  | 
CCCc1c(OCCCCc2nn[nH]n2)ccc(C(C)=O)c1O |  | inactive | inactive | inactive | inactive | inactive | inactive | inactive | inactive | inactive
COc1ccc2[nH]c(S(=O)Cc3ncc(C)c(OC)c3C)nc2n1 (configuration not stated) |  | inactive | inactive | inactive | inactive | inactive |  |  |  | inactive
CSc1ccc2c(c1)C(N1CCN(C)CC1)Cc1ccccc1S2 (configuration not stated) |  | inactive |  | inactive |  |  |  |  |  | 
CCN(CC)CCNC(C(=O)OCCC(C)C)c1ccccc1 (configuration not stated) |  |  |  |  | inactive |  |  | 3.16 µM (active) |  | 9.53 µM (active)
CNC(=O)Oc1ccc2c(c1)[C@]1(C)CCN(C)[C@@H]1N2C | 2.24 µM (active) |  |  |  |  |  |  | 4.47 µM (active) | 1.78 µM (active) | 
Cc1cc(N)c2ccccc2[n+]1CCCCCCCCCC[n+]1c(C)cc(N)c2ccccc21 | 0.0501 µM (active) |  | 0.361 µM (active) | 0.642 µM (active) | 0.144 µM (active) | 0.809 µM (active) | 0.447 µM (active) | 0.126 µM (active) | 0.282 µM (active) | 
CN1CCCCC1CCN1c2ccccc2Sc2ccc(S(C)=O)cc21 (configuration not stated) |  | inactive |  | inactive |  | 15.1 µM (active) | inactive |  |  | 
Cc1c(O)cccc1C(=O)N[C@@H](CSc1ccccc1)[C@H](O)CN1C[C@H]2CCCC[C@H]2C[C@H]1C(=O)NC(C)(C)C |  | inactive |  |  | inactive |  |  |  |  | 
CCOC(CN1CCN(CC(C)C(=O)c2ccccc2)CC1)c1ccccc1 (configuration not stated) | inactive | inactive |  | inactive | inactive | inactive | inactive |  | inactive | inactive
CC(C(O)c1ccc(O)cc1)N1CCC(Cc2ccccc2)CC1 (configuration not stated) | 7.94 µM (active) |  | 15.1 µM (active) |  |  |  |  | 8.91 µM (active) |  | 12 µM (active)
CN1CCN(C2Cc3ccccc3Sc3ccc(Cl)cc32)CC1 (configuration not stated) | inactive | inactive |  | inactive | inactive |  |  |  | inactive | 
c1ccc(CN(CC2=NCCN2)c2ccccc2)cc1 | inactive | inactive |  | inactive | inactive |  | inactive |  |  | 
CCN(CC)CCNC(=O)c1c(C)[nH]c(/C=C2\C(=O)Nc3ccc(F)cc32)c1C | 7.94 µM (active) |  |  |  | 10.7 µM (active) |  | 11.2 µM (active) | 8.91 µM (active) | 7.94 µM (active) | 10.7 µM (active)
CCOc1nc2cccc(C(=O)O)c2n1Cc1ccc(-c2ccccc2-c2nn[nH]n2)cc1 | inactive | inactive |  | inactive | inactive |  |  | inactive | inactive | 
CCOc1ccc2ccccc2c1C(=O)N[C@@H]1C(=O)N2[C@@H]1SC(C)(C)[C@@H]2C(=O)O | inactive | inactive | inactive | inactive | inactive | inactive | inactive | inactive | inactive | 
OCc1cc(C(O)CNCCCCCCOCCCCc2ccccc2)ccc1O (configuration not stated) |  | inactive | inactive | inactive |  |  | inactive |  | inactive | 
